In PubChem BioAssay (Tox21):
Inconclusive results are not listed. The source made the active and inactive calls. Unless noted, calls come from the whole dose curve; as a rule, active = well fitted curve in the direction sought with a large enough effect in the repeat runs; inconclusive = weak or mixed curves; inactive = no such curve, though single readings can be large; an effect the other way counts as inactive or inconclusive.

How the values were obtained:
[1] = qHTS assay for small molecule agonists of the p53 signaling pathway (AID 651631; calls by dose curve; note: nearly all actives have a fitted effect of over 15% in size)
In short: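 Beta-lactamase reporter activity under p53 response elements was quantified in HCT-116 cells by FRET fluorescence, following 16 h incubation with test compounds at 37 °C and 2 h substrate development at room temperature.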

[2] = qHTS assay for small molecules that induce genotoxicity in human embryonic kidney cells expressing luciferase-tagged ATAD5 (AID 651632); note: nearly all actives have a fitted effect of over 15% in size
In short: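 A rise in luciferase signal from ATAD5-tagged HEK293T cells marks genetic stress. Cells were exposed to compounds for 16 hr at 37C, 5% CO2, then luciferase was quantified after a 30 min room-temperature incubation with Amplite.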

[3] = qHTS assay for small molecule agonists of the p53 signaling pathway - cell viability (AID 651633; calls by dose curve;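 note: p53RE-bla HCT reporter cells with a stable beta-lactamase p53 reporter; series mostly up to about 83 µM; nearly all actives have a fitted effect of over 30% in size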)
In short: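 Viability counter-read: CellTiter-Glo luminescence (30 min, room temperature) in the same p53RE-bla plates. These plates had been exposed to compounds for 16 h at 37 C.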

[4] = qHTS assay for small molecules that induce genotoxicity in human embryonic kidney cells expressing luciferase-tagged ATAD5 - cell viability (AID 651634; calls by dose curve; note: nearly all actives have a fitted effect of over 25% in size)
In short: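 Cytotoxicity counter-readout: after 15.5 hr compound treatment at 37C, live-cell protease activity in ATAD5-luciferase HEK293T cells measured by CellTiter-Fluor fluorescence, 30 min development at 37C.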

[5] = qHTS assay for small molecule disruptors of the mitochondrial membrane potential - cell viability (AID 720634; calls by dose curve;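 note: human HepG2 liver cancer cells; series mostly up to about 83 µM; nearly all actives have a fitted effect of over 20% in size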)
In short: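 Cytotoxicity was quantified from ATP content by CellTiter-Glo luminescence in the same wells as the MMP dye read-out. HepG2 (2,000 cells/well) were plated overnight and exposed to compounds for 1 hr at 37 C.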

[6] = qHTS assay to test for compound auto fluorescence at 535 nm (green) in HepG2 cells (AID 720675)
[7] = qHTS assay to test for compound auto fluorescence at 460 nm (blue) in HEK293 cells (AID 720678)
In short: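 Measured: blue fluorescence (Ex 405/Em 460 nm) of compound-treated HEK293 cells, incubated overnight at 37C with 5% CO2 and scaled to triamterene equivalents.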

[8] = qHTS assay to test for compound auto fluorescence at 590 nm (red) in HEK293 cells (AID 720679)
In short: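 Using HEK293 cells at 2,000 per well, the screen added 23 nL of each compound after cell attachment and incubated overnight (37C, 5% CO2). The plate reader then captured red-label fluorescence, Ex/Em 540/590nm.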

[9] = qHTS assay to test for compound auto fluorescence at 535 nm (green) in HEK293 cells (AID 720680)
[10] = qHTS assay to test for compound auto fluorescence at 460 nm (blue) in HEK293 cell free culture (AID 720681)
In short: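 Blue fluorescence (Ex 405/Em 460 nm, triamterene-equivalent) was read immediately after pin transfer of compound or DMSO into medium (DMEM, 10% FBS) without cells.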

[11] = qHTS assay to test for compound auto fluorescence at 535 nm (green) in HEK293 cell free culture (AID 720682)
In short: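 Each library compound, or DMSO control, is added by pintool to medium alone, comprising DMEM and 10% FBS. Emission at 535 nm following 485 nm excitation is quantified against fluorescein.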

[12] = qHTS assay to test for compound auto fluorescence at 590 nm (red) in HEK293 cell free culture (AID 720683)
In short: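 Red-channel autofluorescence of compounds in culture medium (DMEM, 10% FBS), no cells, measured at 540/590 nm. Rose Bengal sodium is the reference fluorophore for equivalence.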

[13] = qHTS assay to test for compound auto fluorescence at 590 nm (red) in HepG2 cell free culture (AID 720684)
In short: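 Cell-free; medium MEM + 10% FBS; compound or DMSO added by pintool; read Ex 540/Em 590 nm; Rose Bengal sodium as red reference fluorophore.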

[14] = qHTS assay to test for compound auto fluorescence at 460 nm (blue) in HepG2 cell free culture (AID 720685)
In short: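 Cell-free plates of MEM plus 10% FBS received 23 nL compound or DMSO vehicle; blue-channel (405/460 nm) intensity scored against triamterene as reference fluorophore.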

[15] = qHTS assay to test for compound auto fluorescence at 535 nm (green) in HepG2 cell free culture (AID 720686)
[16] = biological target: Glucocorticoid receptor (Homo sapiens) (UniProt P04150); test: qHTS assay to identify small molecule agonists of the glucocorticoid receptor (GR) signaling pathway (AID 720691; active = well fitted activation curve with a large enough effect in the signal ratio in the repeat runs, not every such curve was filed as active; the % refers to the signal ratio)
Chain of Glucocorticoid receptor (Homo sapiens) (P04150 whole entry, looked up): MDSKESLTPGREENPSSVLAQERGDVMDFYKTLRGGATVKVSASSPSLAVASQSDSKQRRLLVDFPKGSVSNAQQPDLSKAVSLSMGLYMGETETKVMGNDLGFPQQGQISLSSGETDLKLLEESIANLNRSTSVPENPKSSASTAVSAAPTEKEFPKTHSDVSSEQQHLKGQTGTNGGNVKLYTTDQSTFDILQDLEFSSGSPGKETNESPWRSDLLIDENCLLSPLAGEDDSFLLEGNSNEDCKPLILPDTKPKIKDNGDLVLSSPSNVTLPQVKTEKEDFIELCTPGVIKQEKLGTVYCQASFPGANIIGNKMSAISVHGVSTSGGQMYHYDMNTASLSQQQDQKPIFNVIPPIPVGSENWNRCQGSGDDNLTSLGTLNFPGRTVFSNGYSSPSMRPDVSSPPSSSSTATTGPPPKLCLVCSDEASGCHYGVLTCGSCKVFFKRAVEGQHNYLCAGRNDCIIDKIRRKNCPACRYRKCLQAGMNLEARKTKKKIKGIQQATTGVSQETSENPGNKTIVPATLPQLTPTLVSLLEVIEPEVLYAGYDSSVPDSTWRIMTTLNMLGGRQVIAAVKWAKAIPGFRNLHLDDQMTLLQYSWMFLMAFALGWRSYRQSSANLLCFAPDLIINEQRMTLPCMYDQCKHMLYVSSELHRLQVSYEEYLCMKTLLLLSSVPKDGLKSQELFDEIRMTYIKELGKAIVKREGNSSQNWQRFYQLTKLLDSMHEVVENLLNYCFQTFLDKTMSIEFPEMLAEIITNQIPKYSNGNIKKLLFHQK
In short: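 Agonist-mode qHTS in HeLa cells stably expressing a glucocorticoid-response-element beta-lactamase reporter. Fluorescence intensity read with FRET substrate (2 h, room temperature) after 18 h compound treatment at 37 C.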

[17] = qHTS assay to test for compound auto fluorescence at 590 nm (red) in HepG2 cells (AID 720674)
In short: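 Red autofluorescence (Ex/Em 540/590 nm, Rose Bengal sodium equivalents) was measured in HepG2 cells, 2,000 per well in MEM plus 10% FBS, plated overnight at 37 C. Readings were taken 1 hr after adding 23 nL compound or DMSO, at 37 C and 5% CO2.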

[18] = qHTS assay to test for compound auto fluorescence at 460 nm (blue) in HepG2 cells (AID 720687)
In short: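 Blue-channel autofluorescence (Ex/Em 405/460 nm, triamterene-equivalent) was measured after 1 hr compound exposure at 37 C, 5% CO2. Cells were HepG2, plated overnight at 37 C in MEM plus 10% FBS.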

[19] = biological target: Glucocorticoid receptor (Homo sapiens) (UniProt P04150); test: qHTS assay to identify small molecule antagonists of the glucocorticoid receptor (GR) signaling pathway (AID 720692; active = well fitted inhibition curve with a large enough effect in the signal ratio in the repeat runs, not every such curve was filed as active; the % refers to the signal ratio)
In short: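 Inhibition of dexamethasone-driven (5 nM final) beta-lactamase expression was measured in GRE-reporter HeLa cells over 18 h at 37C. Fluorescence was read after 2 h with the B/G FRET substrate at room temperature.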
% is set by controls: 0 for no effect and ±100 for the full control effect.

O=C(NC(Cc1cc(=O)[nH]c2ccccc12)C(=O)O)c1ccc(Cl)cc1 (centres undefined)
inactive: Potency [1] | Potency [2] | Potency [3] | Potency [4] | outcome [5] | outcome [6] | Potency [7] | outcome [8] | outcome [9] | Potency [10] | outcome [11] | outcome [12] | outcome [13] | Potency [14] | outcome [15] | Potency [16]

CCC(CO)(CO)[N+](=O)[O-]
inactive: Potency [1] | Potency [2] | Potency [3] | Potency [4] | outcome [5] | outcome [17] | Potency [7] | Potency [10] | outcome [11] | outcome [12] | outcome [13] | Potency [14] | outcome [15] | Potency [18]

CC(C)N(C)C
inactive: Potency [1] | Potency [2] | Potency [3] | Potency [4] | outcome [5] | outcome [17] | Potency [7] | outcome [8] | outcome [9] | Potency [10] | outcome [11] | outcome [12] | outcome [13] | Potency [14] | Potency [18] | Potency [16] | Potency [19]

CCN(CC)CCOC(=O)C(c1ccccc1)c1ccccc1
inactive: Potency [1] | Potency [2] | Potency [3] | Potency [4] | outcome [5] | outcome [17] | outcome [6] | outcome [9] | Potency [10] | outcome [11] | outcome [12] | outcome [13] | Potency [14] | outcome [15] | Potency [18] | Potency [16] | Potency [19]

BrC(Br)C(Br)Br
inactive: Potency [1] | Potency [2] | Potency [3] | Potency [4] | outcome [5] | outcome [17] | outcome [6] | outcome [8] | outcome [9] | Potency [10] | outcome [11] | outcome [12] | outcome [13] | Potency [14] | outcome [15] | Potency [16] | Potency [19]

CC(=O)OC(C)C[N+](C)(C)C (centres undefined)
inactive: Potency [1] | Potency [2] | Potency [3] | Potency [4] | outcome [5] | fluorescence, relative to Rose Bengal [17] 0.553% [at 18.6 µM] | fluorescence, % of triamterene [7] -0.423% [at 18.6 µM] | fluorescence, % of fluorescent control [8] -0.334% [at 18.6 µM] | fluorescence, % of fluorescein [9] -0.0571% [at 18.6 µM] | fluorescence, % of fluorescent control [10] -0.0614% [at 18.6 µM] | activity change [11] -0.0135% [at 18.6 µM] | fluorescence, % of fluorescent control [12] 0.423% [at 18.6 µM] | fluorescence, % of Rose Bengal [13] -0.229% [at 18.6 µM] | fluorescence, % of fluorescent control [14] -0.0627% [at 18.6 µM] | fluorescence, % of fluorescein control [15] -0.0048% [at 18.6 µM] | fluorescence, % of fluorescent control [18] -0.0338% [at 18.6 µM] | Potency [16] | Potency [19]

NC(=O)CCCCC(N)=O
inactive: Potency [1] | Potency [2] | Potency [3] | Potency [4] | outcome [5] | outcome [17] | Potency [7] | outcome [8] | Potency [10] | outcome [11] | outcome [12] | outcome [13] | outcome [15] | Potency [18]

Nc1nc(-c2ccc([N+](=O)[O-])cc2)cs1
inactive: Potency [1] | Potency [2] | Potency [3] | Potency [4] | outcome [5] | outcome [6] | Potency [7] | outcome [8] | outcome [9] | Potency [10] | outcome [11] | outcome [12] | outcome [13] | Potency [14] | outcome [15] | Potency [18] | Potency [16] | Potency [19]

CCO[Si](C)(CCCOCC1CO1)OCC (centres undefined)
inactive: Potency [1] | Potency [2] | Potency [3] | Potency [4] | outcome [5] | outcome [6] | outcome [8] | outcome [9] | Potency [10] | outcome [11] | outcome [12] | outcome [13] | Potency [14] | Potency [16] | Potency [19]

O=CNNC=O
inactive: Potency [1] | Potency [2] | Potency [3] | Potency [4] | outcome [5] | outcome [17] | outcome [6] | Potency [7] | Potency [10] | outcome [11] | outcome [12] | outcome [13] | Potency [14] | outcome [15] | Potency [16] | Potency [19]

O=C1OC[C@H](Cc2cccc(O)c2)[C@H]1Cc1cccc(O)c1
inactive: Potency [1] | Potency [2] | Potency [3] | Potency [4] | outcome [5] | outcome [17] | outcome [6] | Potency [7] | Potency [10] | outcome [11] | outcome [12] | outcome [13] | Potency [14] | outcome [15] | Potency [19]

CCOCCC(=O)OCC
inactive: Potency [1] | Potency [2] | Potency [3] | Potency [4] | outcome [5] | Potency [7] | outcome [8] | outcome [9] | Potency [10] | outcome [11] | outcome [12] | outcome [13] | Potency [14] | outcome [15] | Potency [18]

CC(C)C(O)C(C)(C)CO (centres undefined)
inactive: Potency [1] | Potency [2] | Potency [3] | Potency [4] | outcome [5] | outcome [17] | Potency [7] | outcome [9] | Potency [10] | outcome [11] | outcome [12] | outcome [13] | Potency [14] | outcome [15] | Potency [18] | Potency [16] | Potency [19]

CCNc1nc(N)nc(Cl)n1
inactive: Potency [1] | Potency [2] | Potency [3] | Potency [4] | outcome [5] | outcome [6] | Potency [7] | outcome [8] | outcome [9] | Potency [10] | outcome [11] | outcome [12] | outcome [13] | Potency [14] | outcome [15]

O=[N+]([O-])c1ccc2ncccc2c1
inactive: Potency [1] | Potency [2] | Potency [3] | Potency [4] | outcome [5] | outcome [17] | outcome [6] | outcome [9] | Potency [10] | outcome [11] | outcome [12] | outcome [13] | Potency [14] | outcome [15] | Potency [18]
